Measured values reported in PubChem BioAssay AID799 (SRMLSC, 2007).
The whole screen tested about 140,000 compounds, of which about 840 (0.6%) were called active.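 Rule for the calls: active = viability gain under doxorubicin at or above a set limit, the compound median plus 3 SD (cut at about 4.7% in these data); inactive = the rest.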 The sample as a whole holds a higher share of actives than the screen did.

Assay: protection of MRP-1-high cells against doxorubicin toxicity – H69AR cells, CellTiter-Glo, MRP-1 activator project, primary screen (AID 799);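 note: MRP-1 overexpressing cells given doxorubicin 25 µM after compound pretreatment; 18-22 h compound pretreatment then 72 h with doxorubicin before readout; 0% = doxorubicin-only wells and 100% = vehicle-treated cells without doxorubicin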
Conditions: viability rescue, at 10 µM, hits give high values

Structure (SMILES)	viability increase
CSCC[C@H](NC(=O)OC(C)(C)C)C(=O)N/N=C/c1cc2ccc(C)cc2nc1Cl	-3.12% (inactive)
Cc1ccc(-c2c(C)n([O-])c3c([n+]2=O)CCC3)cc1	-0.22% (inactive)
Cc1ccc(NC(=S)NCc2ccccc2Cl)c(C)c1	-3.43% (inactive)
Cc1cc(C)cc(C(=O)N2CCN=C2SCc2ccc([N+](=O)[O-])cc2)c1	-4.17% (inactive)
COc1ccc(NC(=O)CCN2CCCC2)c(OC)c1	1.66% (inactive)
CCn1c2ccccc2c2cc(NC(=O)COC(=O)c3ccccc3Br)ccc21	-1.59% (inactive)
CCN(CC(=O)NCCc1ccccc1)S(=O)(=O)c1ccc(C)cc1	-2.77% (inactive)
CCOc1ccc(Oc2nc(C)cc(OC)n2)nn1	0.08% (inactive)
O=C(CSc1nc2ccccc2[nH]1)N/N=C/C=C\c1ccccc1[N+](=O)[O-]	-1.58% (inactive)
COc1cc(C(=O)Nc2cc(C(F)(F)F)ccc2N2CCOCC2)ccc1O	-4.55% (inactive)
Cc1ccc(Oc2cc(NC(=O)CCCn3nc(C)c([N+](=O)[O-])c3C)cc([N+](=O)[O-])c2)cc1	-2.6% (inactive)
CCCCCC(=O)Nc1ccc(S(=O)(=O)Nc2ccc(Cl)nn2)cc1	6.79% (active)
C/C(=N/NS(=O)(=O)c1ccccc1)c1ccc(NC(=O)C(F)(F)F)cc1	-0.61% (inactive)
O=C(NCC(F)(F)F)Nc1nnc(C(F)(F)F)s1	7.12% (active)
CC(C)(C)N(Cc1ccccc1)C(=O)COC(=O)CCc1c[nH]c2ccccc12	-1.32% (inactive)
Cc1cccc(OCc2ccc(C(=O)Nc3ccc(F)cc3)cc2)c1	4.9% (active)
CC(NC(=O)COC(=O)C1CCN(S(=O)(=O)c2ccccc2C(F)(F)F)CC1)c1ccccc1 (stereo not given)	-1.86% (inactive)
CN(C)CCCNC(=S)NCc1ccc(Cl)cc1	-0.81% (inactive)
CS(=O)(=O)N(CC(=O)N1CCN(Cc2ccc3c(c2)OCO3)CC1)c1ccc2c(c1)OCO2	-1.42% (inactive)
COc1ccc(C2CC(c3cccs3)=NN2C(=O)COC(=O)c2cc3ccccc3cc2O)cc1OC (stereo not given)	-0.45% (inactive)
CCN(CC)c1ccc([N+](=O)[O-])cc1C(=O)O	0.59% (inactive)
O=C(N/N=C\c1ccc(-c2ccc(Cl)c(Cl)c2)o1)C(=O)N1CCCC1	1.06% (inactive)
S=C(NCCc1ccccc1)NCc1ccccc1Cl	-1.54% (inactive)
CCn1c(NC(=O)c2nn(C)cc2Br)nc2ccccc21	-2.46% (inactive)
CCC(=O)Nc1ccc(C(=O)Nc2cccc(OC)c2)cc1	-2.62% (inactive)
